According to PubChem BioAssay:

Experiment: growth effects on S. cerevisiae YJM789 – YJM789 clinical isolate, OD600, 24 h, basal, primary screen (AID 1089);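 further: growth of clinical yeast isolate S. cerevisiae YJM 789 seeded 1000 cells per well; test concentration not given here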
Conditions: higher = more signal, called active from +8 up or from −8 down

z-score, inactive:
C#CCCCON=C1[C@H]2CCn3c(=O)n(C)c(=O)n3[C@H]2[C@H](O)[C@@H]2O[C@H]12 0.516
CCCCC#C[C@@H]1C=C[C@H](OC(C)=O)[C@@H](COC(C)=O)O1 0.248
CO[C@@H]1COC(=O)[C@@H](C)COC(=O)[C@@H](C)NC(=O)CC=C[C@@H]1C -2.2
Cc1ccc(S(=O)(=O)OC[C@H]2CN3[C@H](c4ccc(Br)cc4)[C@@H](C)CC[C@H]3C(=O)O2)cc1 -0.855
COc1ccc(COC(=O)NN=C2C[C@@H](O)[C@@H](O)[C@@H]3[C@@H]4C(=O)N(c5cccc(Oc6ccccc6)c5)C(=O)[C@@H]4CC[C@@H]23)cc1 1.15
O=C1C2=CC[C@H]3C(=O)N(c4cccc(Oc5ccccc5)c4)C(=O)[C@H]3[C@H]2[C@H](O)[C@@H]2O[C@H]12 0.135
CC(CCN1CCCCc2nc(C)c(C)cc21)=NO[C@H](C)c1cn([C@H](CO)Cc2ccccc2)nn1 -0.585
CO[C@@H]1COC(=O)[C@H](CCSC)NC(=O)CC=C[C@@H](C)COC(=O)CCC[C@H]1C -1.16
CC(CCN1CCCc2nc(C)c(C)cc21)=NO[C@@H](C)c1cc(-c2c(C)cc(C)cc2C)no1 0.0024
CO[C@@H]1COC(=O)[C@@H](C)NC(=O)CC=C[C@@H](C)[C@H](NS(=O)(=O)c2ccc(C)cc2)COC(=O)[C@H](C)NC(=O)CC=C[C@H]1C -0.263
CCN1C(=O)[C@H]2[C@H]3[C@H](O)[C@H](O)CC(=NOC[C@H]4O[C@H](c5ccccc5)C=C[C@@H]4Oc4ccc(OC)cc4)[C@@H]3CC[C@H]2C1=O -0.125
CCOC(=O)[C@H](CC(C)C)NC(=O)CCC1CC(OC(=O)NCc2cccc3ccccc23)CC2(CCCC(COC(=O)NCC3CCCCC3)O2)O1 (some centres not stated) -0.402
CC(C)CCN1CCc2nc(COc3ccccc3)c3c(c2C1)CO[C@@H](C)C3 0.377
COC(=O)CC=C[C@@H](C)[C@@H](C=NO[C@H](C)c1cn([C@H](CO)Cc2ccccc2)nn1)OC -0.14
CON=C(C)CCC(=O)OC[C@H]1O[C@H](c2ccccc2)C=C[C@@H]1Oc1ccc(OC)cc1 1.34
CCOC(=O)NN=C1C[C@@H](O)[C@@H](O)[C@@H]2[C@@H]3C(=O)N(c4cccc(Oc5ccccc5)c4)C(=O)[C@@H]3CC[C@@H]12 -0.73
CCN1C(=O)[C@H]2[C@H]3[C@H](O)[C@H](O)CC(=NO[C@@H](C)c4cn([C@H](CO)Cc5ccccc5)nn4)[C@@H]3CC[C@H]2C1=O 0.149
COC(=O)CC=C[C@@H](C)[C@@H]1C=C[C@H](O)[C@@H](CO)O1 0.773
C[C@@H](ON=C1[C@H]2CCn3c(=O)n(-c4ccccc4)c(=O)n3[C@H]2[C@H](O)[C@@H]2O[C@H]12)c1cn([C@@H]2COC[C@H]2O)nn1 -0.638
CC(CCC(=O)OC[C@H]1O[C@H](C#Cc2ccccc2)C=C[C@@H]1Oc1ccc(C)cc1)=NO[C@H](C)c1cn([C@H](CO)Cc2ccccc2)nn1 1.62
C#CCCCON=C1C[C@@H](O)[C@@H](O)[C@@H]2[C@@H]3C(=O)N(C(C)(C)C)C(=O)[C@@H]3CC[C@H]12 -0.234
COc1ccc(COC(=O)NN=C2C[C@@H](O)[C@@H](O)[C@@H]3[C@@H]4C(=O)N(C5CCCCC5)C(=O)[C@@H]4CC[C@H]23)cc1 0.494
COC(=O)CC=C[C@H](C)[C@@H](OCc1cccc(Br)c1)[C@@H](C)[C@H](OC)C1CCCCC1 0.738
Cc1ccc(S(=O)(=O)N[C@@H]2COC(=O)[C@@H](C)COC(=O)CC=C[C@H]2C)cc1 1.19
O=C1[C@H]2[C@H]3[C@H](O)[C@H](O)CC(=NO[C@@H]4O[C@H](CO)[C@@H](O)[C@H](O)[C@H]4O)[C@H]3CC[C@H]2C(=O)N1c1cccc(Oc2ccccc2)c1 -0.513
CCC1=NOC(CCC2CC(OC(=O)NCc3cccc4c3OCO4)CC3(CCCC(COC(=O)NCCc4ccccc4OC)O3)O2)C1 (configuration not stated) -0.873
CCOC(=O)[C@H](CC(C)C)NC(=O)CCC1CC(OC(=O)NCc2cccc3ccccc23)CC2(CCCC(COC(=O)NCCOc3ccccc3)O2)O1 (some centres not stated) -0.524
